From PubChem BioAssay (NCATS) come the findings set out here.

SMILES strings stand for the structures. Results filed as inconclusive are left out. The source made the active and inactive calls. The call rests on the fitted dose curve; in most records, active means well fitted curve in the direction sought with a large enough effect; inconclusive means small, poorly fitted or top-dose-only effect, or another doubt; inactive means no such curve, though single readings can be large; an effect the other way counts as inactive or inconclusive.

The nature of assay [1]: qHTS of pediatric cancer cell lines to identify multiple opportunities for drug repurposing: Primary screen for Rh41 cells (AID 1347108). Further: nearly all actives have a fitted effect of over 70% in size. Further: potency means the concentration at half of the fitted maximal effect. Put shortly: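 CRCs from 8- or 11-point titrations (lowest final 0.59 nM NPC, 0.78 nM MIPE). Cell viability: CellTiter-Glo after 48 h incubation, 15 min room-temperature development, luminescence imaging.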
Assay [2] in a line: qHTS of pediatric cancer cell lines to identify multiple opportunities for drug repurposing: Confirmatory screen for NB1643 cells (AID 1347109). Further: nearly all actives have a fitted effect of over 45% in size. Further: potency means the concentration at half of the fitted maximal effect. The method in brief:
(§1)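 Cells (500-1,000/well) in growth media were settled 5 h at 37 degrees C, then given compounds for 48 h. Viability was read as CellTiter-Glo luminescence. Primary runs used MIPE at 11 points (0.78 nM-46 µM) and NPC at 8 points (0.59 nM-46 µM); follow-ups used 11 points.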
(In general: In qHTS, concentration-response curves come from the screen itself.)

A short description of assay [3]: qHTS of pediatric cancer cell lines to identify multiple opportunities for drug repurposing: Confirmatory screen for A673 cells (AID 1347110).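 Further: cells exposed to compound for 48 h before the viability read; nearly all actives have a fitted effect of over 65% in size.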 Further: potency means the concentration at half of the fitted maximal effect. The method in brief:
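Forty-eight-hour viability assay. Follow-up compounds ran at 11-point dilutions; positive control bortezomib at 2.3 uM final, neutral control DMSO.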

Assay [4] can be described thus: qHTS of pediatric cancer cell lines to identify multiple opportunities for drug repurposing: Confirmatory screen for LAN-5 cells (AID 1347113). Further: nearly all actives have a fitted effect of over 65% in size. Further: potency means the concentration at half of the fitted maximal effect. Put shortly: as §1
Assay [5] in a line: qHTS of pediatric cancer cell lines to identify multiple opportunities for drug repurposing: Confirmatory screen for SJ-GBM2 cells (AID 1347116). Further: nearly all actives have a fitted effect of over 60% in size. Further: potency means the concentration at half of the fitted maximal effect. The method in brief:
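Viability measured as metabolically active cells via CellTiter-Glo luminescence following 48 hours of compound exposure, 11-point dilutions in confirmatory testing. 500-1,000 cells/well plated 5 hours before dosing; controls were DMSO and 2.3 µM bortezomib.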

Assay [6] is described as follows: qHTS of pediatric cancer cell lines to identify multiple opportunities for drug repurposing: Confirmatory screen for BT-37 cells (AID 1347117). Further: nearly all actives have a fitted effect of over 55% in size. Further: potency means the concentration at half of the fitted maximal effect. Put shortly: as §1
Assay [7] is described as follows: qHTS of pediatric cancer cell lines to identify multiple opportunities for drug repurposing: Confirmatory screen for TC32 cells (AID 1347118).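 Further: potency means the concentration at half of the fitted maximal effect; cells exposed to compound for 48 h before the read; nearly all actives have a fitted effect of over 65% in size.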 Put shortly:
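Luminescent CellTiter-Glo read-out of metabolically active TC32 cells after 48 h compound exposure. Primary: MIPE 11-point, 0.78 nM–46 µM; NPC 8-point, 0.59 nM–46 µM. Confirmatory: 11-point dilutions.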

A short description of assay [8]: qHTS of pediatric cancer cell lines to identify multiple opportunities for drug repurposing: Confirmatory screen for MG 63 (6-TG R) cells (AID 1347119). Further: nearly all actives have a fitted effect of over 55% in size. Further: potency means the concentration at half of the fitted maximal effect. Put shortly: as §1
A short description of assay [9]: qHTS of pediatric cancer cell lines to identify multiple opportunities for drug repurposing: Confirmatory screen for U-2 OS cells (AID 1347122). Further: nearly all actives have a fitted effect of over 65% in size. Further: potency means the concentration at half of the fitted maximal effect. Put shortly:
as §1

Assay [10] is described as follows: qHTS of pediatric cancer cell lines to identify multiple opportunities for drug repurposing: Confirmatory screen for Rh41 cells (AID 1347123). Further: nearly all actives have a fitted effect of over 60% in size. Further: potency means the concentration at half of the fitted maximal effect. The method in brief:
as §1

Assay [11] in a line: qHTS of pediatric cancer cell lines to identify multiple opportunities for drug repurposing: Confirmatory screen for RD cells (AID 1347124). Further: potency means the concentration at half of the fitted maximal effect. The method in brief:
as §1

A short description of assay [12]: qHTS of pediatric cancer cell lines to identify multiple opportunities for drug repurposing: Confirmatory screen for Rh30 cells (AID 1347126). Further: nearly all actives have a fitted effect of over 55% in size. Further: potency means the concentration at half of the fitted maximal effect. The method in brief:
as §1

The nature of assay [13]: qHTS of pediatric cancer cell lines to identify multiple opportunities for drug repurposing: Confirmatory screen for Saos-2 cells (AID 1347127). Further: nearly all actives have a fitted effect of over 60% in size. Further: potency means the concentration at half of the fitted maximal effect. The method in brief: as §1
A short description of assay [14]: qHTS of pediatric cancer cell lines to identify multiple opportunities for drug repurposing: Confirmatory screen for OHS-50 cells (AID 1347128).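 Further: compound exposure lasted 48 h at 37 degrees C; nearly all actives have a fitted effect of over 55% in size.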 Further: potency means the concentration at half of the fitted maximal effect. The method in brief:
as §1

Assay [15] in a line: qHTS of pediatric cancer cell lines to identify multiple opportunities for drug repurposing: Primary screen for Rh30 cells (AID 1347107). Further: series mostly up to about 46 µM; nearly all actives have a fitted effect of over 75% in size. The method in brief: as §1
The target of the next assay is Furin (Homo sapiens) (UniProt P09958). Nature of the assay: Furin counterscreen qHTS for Zika virus inhibitors (AID 1347149). Further: nearly all actives have a fitted effect of over 70% in size. Further: potency means the concentration at half of the fitted maximal effect. Put shortly: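 Fluorogenic cleavage of BOC-RVRR-AMC (2 microM final, Km ~15 µM) was monitored (ex 340, em 450 nm) at 37C after 15 min RT preincubation of 5 nM furin with compounds in HEPES pH 7.0 buffer with CaCl2 and Triton X-100. Percent inhibition was fitted to a 4-parameter Hill curve.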
In general terms: A counterscreen serves to expose hits that act by an unwanted route or on another target.

Assay [16] can be described thus: qHTS of pediatric cancer cell lines to identify multiple opportunities for drug repurposing: Confirmatory screen for Rh18 cells (AID 1347125). Further: nearly all actives have a fitted effect of over 55% in size. Further: potency means the concentration at half of the fitted maximal effect. The method in brief:
as §1

Assay [17] in a line: qHTS of pediatric cancer cell lines to identify multiple opportunities for drug repurposing: Confirmatory screen for SK-N-SH cells (AID 1347129).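 Further: cells exposed to compound for 48 h before viability read; nearly all actives have a fitted effect of over 60% in size.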 Further: potency means the concentration at half of the fitted maximal effect. Put shortly:
as §1

A short description of assay [18]: qHTS of pediatric cancer cell lines to identify multiple opportunities for drug repurposing: Confirmatory screen for control Hh wild type fibroblast cells (AID 1347121). Further: nearly all actives have a fitted effect of over 70% in size. Further: potency means the concentration at half of the fitted maximal effect. Put shortly: as §1
The target of assay [19] is N-terminal Xaa-Pro-Lys N-methyltransferase 1 (Homo sapiens) (UniProt Q9BV86). Briefly: qHTS Assay for Inhibitors of N-terminal methyltransferase 1 (NTMT1): LOPAC validation of the NTMT1 SAHH-coupled ThioGlo3 Assay (AID 1347143). Further: nearly all actives have a fitted effect of over 70% in size. Put shortly:
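Fluorescence read-out (excitation 340nm, emission 450nm) of SAH-derived thiol, measured via SAHH coupling and ThioGlo3, taken immediately and after a 30 min room-temperature reaction, then normalized to the background read. Enzyme: NTMT1 at 125nM; cofactor SAM 100uM in the added reagent.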

Sequence of Furin (Homo sapiens) (P09958 whole entry, looked up): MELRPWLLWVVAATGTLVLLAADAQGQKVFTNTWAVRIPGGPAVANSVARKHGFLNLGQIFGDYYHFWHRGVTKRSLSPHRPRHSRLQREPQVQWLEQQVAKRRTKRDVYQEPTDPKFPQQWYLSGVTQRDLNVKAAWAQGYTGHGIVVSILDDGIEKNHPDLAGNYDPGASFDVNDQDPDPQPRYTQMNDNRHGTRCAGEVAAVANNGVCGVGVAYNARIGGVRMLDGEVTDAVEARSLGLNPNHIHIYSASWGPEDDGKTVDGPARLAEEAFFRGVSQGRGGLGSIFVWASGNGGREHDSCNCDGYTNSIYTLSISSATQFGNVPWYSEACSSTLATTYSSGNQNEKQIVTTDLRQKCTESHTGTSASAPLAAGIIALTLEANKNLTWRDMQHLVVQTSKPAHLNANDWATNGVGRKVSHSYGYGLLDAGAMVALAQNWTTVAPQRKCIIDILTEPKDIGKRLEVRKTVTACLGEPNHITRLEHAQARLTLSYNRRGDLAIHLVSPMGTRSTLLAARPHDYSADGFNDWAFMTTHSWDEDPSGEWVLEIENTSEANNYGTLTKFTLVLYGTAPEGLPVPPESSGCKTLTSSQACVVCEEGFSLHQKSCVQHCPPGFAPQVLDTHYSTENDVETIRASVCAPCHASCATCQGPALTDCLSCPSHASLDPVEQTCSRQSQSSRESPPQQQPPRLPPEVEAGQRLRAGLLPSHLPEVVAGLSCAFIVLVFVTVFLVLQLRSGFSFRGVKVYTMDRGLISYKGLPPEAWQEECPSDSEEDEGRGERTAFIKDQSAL
Sequence of N-terminal Xaa-Pro-Lys N-methyltransferase 1 (Homo sapiens) (Q9BV86 whole entry, looked up): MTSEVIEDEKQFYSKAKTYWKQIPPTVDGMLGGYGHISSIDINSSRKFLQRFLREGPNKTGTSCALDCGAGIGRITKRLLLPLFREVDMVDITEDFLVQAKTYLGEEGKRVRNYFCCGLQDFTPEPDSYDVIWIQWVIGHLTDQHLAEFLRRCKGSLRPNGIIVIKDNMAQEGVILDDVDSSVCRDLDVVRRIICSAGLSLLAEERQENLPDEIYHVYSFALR

Take `C[C@@H]1O[C@@H](O[C@@H]2C=C3CC[C@@H]4[C@@H](CC[C@]5(C)[C@H](c6ccc(=O)oc6)CC[C@@]45O)[C@@]3(C)CC2)[C@H](O)[C@H](O)[C@H]1O`: the Potency was 23.5 nM (active) in assay [1]; 82.7 nM (active) in [2]; 52.2 nM (active) in [3]; 58.5 nM (active) in [4]; 58.5 nM (active) in assay [5]; 13.1 nM (active) in assay [6]. Moreover, the Potency in assay [7] was 23.3 nM (active); in [8] it was 7.4 nM (active); in [9], 16.5 nM (active); in [10] it was 16.5 nM (active); in assay [11], 16.5 nM (active); in [12], 46.5 nM (active). Further, the Potency in assay [13] is 185 nM (active); in assay [14] it was 16.5 nM (active).
For the molecule `O=c1cccc2n1CC1CNC[C@H]2C1`, the Potency in [1] is 11800 nM (active).
As to `COCC1(CO)C(=O)C2CCN1CC2` (stereo not drawn), the Potency in assay [1] was 20900 nM (active).
On to `CC(=O)N(C)c1cccc(-c2ccnc3c(C(=O)c4cccs4)cnn23)c1`, for which the Potency result in assay [15] and in assay [1] was “inactive” in each case. The Potency in the assay with Furin (Homo sapiens) is 24100 nM (active).
For `C[C@H]1CCCC=CC2C[C@H](O)C[C@@H]2[C@H](O)C=CC(=O)O1` (stereo partly drawn), the Potency entry in assay [15] was “inactive”. Further, the Potency in [2] is 131 nM (active); in assay [3], 414 nM (active); in [4] it was 117 nM (active); in assay [5], 208 nM (active); in [6] it was 92.8 nM (active); in [7], 117 nM (active). The Potency in assay [9] was 208 nM (active); in assay [10], 827 nM (active); in [11], 329 nM (active); in [16] it was 104 nM (active); in assay [12], 3690 nM (active); in [14], 46.5 nM (active). In [17], the Potency is 132 nM (active).
In the case of `O=S(=O)(CC1CS1)c1ccc(Oc2ccccc2)cc1` (stereo not drawn), the Potency in assay [1] is 18700 nM (active).
Turning to `O=C(N[C@H]1CN2CCC1CC2)c1ccc(Cl)cc1`, the Potency in assay [2] was 16500 nM (active); in [3] it was 1650 nM (active); in assay [4], 23300 nM (active); in assay [5], 585 nM (active); in assay [7], 1650 nM (active); in [11], 414 nM (active). The Potency in assay [14] is 10400 nM (active). Moreover, the Potency result in assay [6], in assay [18], in assay [16] and in assay [19] was “inactive” each time.
For `COc1ccc2c(c1)CN(C)CC2c1ccc(Cl)c(Cl)c1` (stereo not drawn), the Potency entry in assay [15] and in [18] was “inactive” in each case. Further, the Potency was 1470 nM (active) in assay [5]; 23300 nM (active) in assay [6]; 6570 nM (active) in assay [7]; 20800 nM (active) in assay [9]; 18500 nM (active) in [10]; 23300 nM (active) in [13]. Moreover, in [14], the Potency is 23300 nM (active).
On to `C[C@]12Cc3cn[nH]c3C[C@@H]1CC[C@@H]1[C@H]2CC[C@@]2(C)[C@H]1CC[C@]2(C)O`, for which the Potency result in [1], in [2], in assay [3], in assay [5], in [8] and in [18] was “inactive” throughout. Further, the Potency entry in assay [9], in [10], in assay [16], in assay [14] and in assay [17] was “inactive” each time.
For the molecule `CCCN1CCO[C@@H]2c3cc(O)ccc3OC[C@@H]21`, the Potency result in assay [15], in assay [2], in assay [3], in assay [4], in assay [5] and in assay [8] was “inactive” each time. For the same molecule, the Potency result in assay [18], in assay [9], in [10], in assay [11] and in [17] was “inactive” throughout. Besides, in assay [12], the Potency is 8270 nM (active).
For `CCC(=O)OC1CCC2C3CCC4=CC(=O)CC[C@@]4(C)C3CC[C@]12C` (stereo partly drawn), the Potency result in assay [15], in assay [2], in assay [3], in assay [4], in assay [5] and in [6] was “inactive” in each case. For the same molecule, the Potency result in [8], in assay [18], in assay [9], in assay [11], in assay [16] and in assay [12] was “inactive” throughout. The Potency entry in assay [13], in [14] and in [17] was “inactive” in each case.
As to `CCCCCC[C@H]1C(=O)O[C@H](C)[C@H](NC(=O)c2cccc(NC=O)c2O)C(=O)O[C@@H](C)[C@@H]1OC(=O)CC(C)C`, the Potency in [3] is 13100 nM (active); in assay [4], 5850 nM (active); in assay [7], 117 nM (active); in assay [8] it was 13.1 nM (active); in assay [18], 16.5 nM (active); in assay [17], 9350 nM (active).
For `O=c1[nH]c2ccc(Cl)cc2c(N[C@@H]2CN3CCC2CC3)c1-c1nc2ccccc2[nH]1`, the Potency entry in [15] was “inactive”. Besides, the Potency in [2] is 1310 nM (active); in assay [3], 261 nM (active); in assay [4] it was 1470 nM (active); in assay [5], 1040 nM (active); in assay [6], 5850 nM (active); in assay [7], 465 nM (active). For the same molecule, the Potency in assay [18] is 18500 nM (active); in [9], 1310 nM (active); in [10], 3690 nM (active); in [11], 2330 nM (active); in [16], 26100 nM (active); in assay [12], 5220 nM (active). The Potency in assay [13] is 1310 nM (active); in assay [14] it was 657 nM (active); in assay [17], 5260 nM (active).
As to `O=C(O)COc1nc(Cl)c(Cl)cc1Cl`, the Potency result in assay [15], in [4], in [6], in assay [8], in [18] and in assay [9] was “inactive” throughout. The Potency result in [10], in assay [11], in assay [16], in assay [12], in assay [14] and in assay [17] was “inactive” throughout. Besides, the Potency in assay [3] was 2180 nM (active).
For the molecule `C=CCN1CC[C@]23CCCCC2[C@H]1Cc1ccc(O)cc13` (stereo partly drawn), the Potency entry with Furin (Homo sapiens) is “inactive”.
